This passage reports composite Z-score results from PubChem BioAssay.

Values without a mark were called inactive.

A short description of the test: small-molecule microarray binders of probe aXIP, primary screen, biochemical, NeuroSMM set, 635/667 nm fluorescence (AID 1119).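 Also: probe is the protein aXip251-270 applied at 1 µg/mL to compound-printed slides; binding of probe to printed compounds measured as 667 nm fluorescence plus signal to noise.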 The following applies: higher = more signal, called active from +8 up or from −8 down.
On to `[N-]=[N+]=Nc1ccccc1[C@H]1OC(c2ccc(OCCCO)cc2)=N[C@@]1(CCS(=O)(=O)c1ccccc1)C(=O)N1CCCCC1`, for which the composite Z-score was -0.311.

For `CN(C)CCCNC(=O)[C@@H]1c2ccccc2C(=O)N(CC23CC4CC(CC(C4)C2)C3)[C@H]1c1ccc(CO)cc1`, the composite Z-score is 2.01.

Regarding `COC(=O)[C@]1(CCS(=O)(=O)c2ccccc2)N=C(c2ccc(OCCCO)cc2)O[C@@H]1c1ccccc1CN=[N+]=[N-]`, the composite Z-score was -0.139.

Take `O=C(NC1CC1)[C@@H]1c2ccccc2C(=O)N(Cc2ccccc2)[C@H]1c1ccc(CO)cc1`: the composite Z-score was 0.081.

For the molecule `COC(=O)C1(Cc2ccccc2)C=C2C(=C(c3ccccc3)C(=O)C2C)CN1` (stereo unspecified), the composite Z-score is 0.257.

In the case of `NC(N)=NCc1cn(CCc2c[nH]c3ccccc23)nn1`, the composite Z-score is 0.354.

Consider `CC(=O)n1cc(C(O)C2C=CC3C(=O)N(c4ccccc4)C(=O)C3N2Nc2ccccc2)c2ccccc21` (stereo unspecified), for which the composite Z-score is 0.197.

Regarding `CC(C)C(O)C1C=CC2C(=O)N(C)C(=O)C2N1N(c1ccccc1)c1ccccc1` (stereo unspecified), the composite Z-score was 0.491.

On to `C=C(CCCC)/C(=C/C[C@@H](OC(C)=O)c1ccc(CO)o1)c1cc(C(=O)OC)ccc1OC`, for which the composite Z-score is 0.378.

With `COCCOC(=O)N1C(=O)[C@@]2(c3cc(C#Cc4ccc(OC)cc4)ccc31)[C@H](C(=O)N1CCCCCCC1)[C@H]1C(=O)O[C@H](c3ccccc3)[C@H](c3ccccc3)N1[C@@H]2c1ccc(O)cc1`, the composite Z-score was 0.527.

For the molecule `C#CCNC(=O)[C@H](Cc1ccccc1)NC(=O)[C@@H](N=[N+]=[N-])C(C)C`, the composite Z-score is -0.197.

Turning to `COc1c(C)cc(-c2cc3c(c(-c4ccccc4)n2)[Si](C(C)C)(C(C)C)OC3)cc1C`, the composite Z-score was 0.478.

In the case of `CN(C)CCCCNC(=O)[C@H]1C[C@H]2C(=O)N[C@@H](CCCCN(C)C)C(=O)N2[C@H]1c1cccc(OCCO)c1`, the composite Z-score was -1.

As for `COC(=O)C1(Cc2ccccc2)C=C2C(=C(C(C)C)C(=O)C2C)CN1` (stereo unspecified), the composite Z-score is 2.34.

For `[N-]=[N+]=NCc1ccccc1C[C@@]1(C(N)=O)N=C(c2ccc(OCCCO)cc2)O[C@@H]1c1ccccc1CN=[N+]=[N-]`, the composite Z-score is 1.22.

Consider `C=CCNC(=O)[C@@H]1[C@H]2C(=O)O[C@H](c3ccccc3)[C@H](c3ccccc3)N2[C@H](c2ccccc2OCCO)[C@@]12C(=O)N(C(=O)OCCOC)c1ccc(C#CC3=CCCCC3)cc12`, for which the composite Z-score was 2.45.

`[N-]=[N+]=NCc1ccccc1C[C@@]1(C(=O)NCCN2CCOCC2)N=C(c2ccc(OCCCO)cc2)O[C@@H]1c1ccccc1N=[N+]=[N-]`: the composite Z-score is 0.653.

Turning to `O=C1OCC=C[C@H]2OC34C=CCN(c5ccc(Cl)cc5)C(=O)[C@H]3N(CCCCCO)C(=O)[C@@H]4[C@@H]12` (stereo partly specified), the composite Z-score is 0.0583.

Consider `CN(C)C(=O)[C@]1(CCC(=O)OC(C)(C)C)N=C(c2ccc(OCCCO)cc2)O[C@@H]1c1ccccc1`, for which the composite Z-score is 0.666.

Consider `CCCNC(=O)[C@@]1(c2ccc([N+](=O)[O-])cc2)CC(=O)N(C2CCCCC2)[C@@H]1c1ccc(CO)cc1I`, for which the composite Z-score is 0.116.

In the case of `COC(=O)C[C@H]1O[C@]2(C(=O)N(C)c3ccccc32)[C@@H](C)[C@@H]1[Si](C)(C)c1ccc(C)cc1`, the composite Z-score was 0.397.

Take `COCCOC(=O)N1C(=O)[C@@]2(c3cc(C#CC4(O)CCCCCC4)ccc31)[C@H](c1ccccc1OCCO)N1[C@H](c3ccccc3)[C@H](c3ccccc3)OC(=O)[C@H]1[C@@H]2C(N)=O`: the composite Z-score was -0.02.

With `CO[C@H]1O[C@H](CO)[C@@H](OC(=O)c2ccc(Br)cc2)[C@@H]2OC(=O)[C@@H](Cc3ccc4ccccc4c3)C/C=C/C[C@H](Cc3ccc4ccccc4c3)C(=O)O[C@@H]12`, the composite Z-score is 0.589.

Take `COCCCNC(=O)[C@]1(Cc2ccccc2N=[N+]=[N-])N=C(c2ccc(OCCCO)cc2)O[C@@H]1c1ccccc1N=[N+]=[N-]`: the composite Z-score was 0.0401.

With `C=CCOC(=O)[C@H]1[C@@H]2C(=O)O[C@@H](c3ccccc3)[C@@H](c3ccccc3)N2[C@@H](c2ccc(OCCOC(=O)[C@H]3C[C@H]4C(=O)N[C@@H](CCCC[N+](C)(C)C)C(=O)N4[C@H]3c3cccc(OCCO)c3)cc2)[C@]12C(=O)Nc1ccc(I)cc12`, the composite Z-score was 0.197.

With `COc1ccc(NN2C(C(O)c3ccco3)C=CC3C(=O)N(C4CCCCC4)C(=O)C32)cc1` (stereo unspecified), the composite Z-score was 0.0786.

For the molecule `O=C1NC(=O)C2C1C=CC(C(O)c1ccc(Br)cc1)N2Nc1ccccn1` (stereo unspecified), the composite Z-score is -0.838.

Take `C[C@]1(C(=O)O)c2ccccc2C(=O)N(Cc2ccccc2)[C@H]1c1ccc(CO)cc1`: the composite Z-score is 0.174.

Turning to `COCCOC(=O)N1C(=O)[C@@]2(c3cc(C#CC4(O)CCCCCC4)ccc31)[C@H](C(N)=O)[C@H]1C(=O)O[C@H](c3ccccc3)[C@H](c3ccccc3)N1[C@@H]2c1ccc(O)cc1`, the composite Z-score was -0.014.

For the molecule `CCN(CC)c1ccc(N2CC=CC34O[C@@H]5/C=C\CCC(C)OC(=O)C5[C@H]3C(=O)N(CCO)[C@@H]4C2=O)cc1` (stereo partly specified), the composite Z-score is 0.736.

For the molecule `CCOC(=O)C[C@H]1[C@H](OC(=O)c2ccccc2-c2ccccc2)[C@@H](NC(=O)CC(C)C)c2cc(OCCCO)ccc2N1C(=O)c1ccc2ccccc2n1`, the composite Z-score was 0.675.

For `O=C1O[C@@H](c2ccccc2)[C@@H](c2ccccc2)N2[C@@H](c3ccccc3OCCO)[C@]3(C(=O)Nc4ccc(C#CC5=CCCCC5)cc43)[C@@H](C(=O)NC[C@H](O)c3ccccc3)[C@H]12`, the composite Z-score is -0.584.

In the case of `C=CCOC(=O)[C@@H]1[C@H]2C(=O)O[C@H](c3ccccc3)[C@H](c3ccccc3)N2[C@H](c2ccc(OCCOC(=O)[C@H]3C[C@H]4C(=O)N[C@@H](CC(C)C)C(=O)N4[C@H]3c3ccc(O)cc3)cc2)[C@@]12C(=O)Nc1ccc(I)cc12`, the composite Z-score was 0.761.

For the molecule `NCCCCCCNC(=O)[C@H]1C[C@H]2C(=O)N[C@@H](Cc3ccccc3)C(=O)N2[C@H]1c1ccc(O)cc1`, the composite Z-score was 0.126.

For `O=C1OCC=C[C@H]2OC34C=CCN(Cn5nnc6ccccc65)C(=O)[C@H]3N(CCCCCCO)C(=O)[C@@H]4[C@@H]12` (stereo partly specified), the composite Z-score was 0.648.

As to `COc1ccc([Si](C)(C)[C@H]2[C@H](CCn3cc([C@H](O)c4ccccc4)nn3)O[C@@]3(C(=O)N(Cc4ccc(N5CCC5=O)cc4)c4ccccc43)[C@@H]2C)cc1`, the composite Z-score is -0.128.
